Results on 14 compounds are retold here after PubChem BioAssay (NCI).

What all share (assay): NCI-60 one-dose screen, 48 h (100 = growth as untreated, 0 = no growth, -100 = all killed)
What all share (settings): 10 µM unless noted

The test system of test [1] is NCI-H23 lung.
Test [2] has as its system NCI-H226 lung.
Test [3] concerns NCI-H322M lung.
The subject of test [4] is HOP-62 NSCLC.
Test [5] deals with NCI-H460 lung.
In test [6] the test system is HOP-92 NSCLC.
Test [7] concerns NCI-H522 lung.
Test [8] has as its system A549/ATCC NSCLC.
In test [9] the test system is 786-0 renal.
Test [10] deals with COLO 205 colon.

Compounds without any hit were thinned out: in the full panel of roughly 83,000, 20% have a hit.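 Cell lines were cultured in 96-well plates, exposed to a single compound concentration, and assessed for percent growth 48 hours later.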 Values without a mark were called inactive. Calls of active or inactive are those of the source. Rule for the calls: active = growth percent below 10; inactive = the rest.

Take `O=C(Nc1ccc(Nc2cc(Nc3ccccc3)ncn2)cc1)Nc1cc(C(F)(F)F)ccc1F`: the growth in test [1] was 77.5%; in test [2] it was 94.7%; in [3], 61.9%; in [4], 68.6%; in [5] it was 69.8%; in test [6] it was 49.3%. The growth in test [7] is 24.5%; in test [8], 48.1%; in test [9], 84.4%; in test [10] it was 64.4%.

For the compound `O=c1c(/C=C/c2ccco2)nnc(SCCN2CCOCC2)n1/N=C/c1ccc([N+](=O)[O-])cc1`, the growth was 91% in test [1]; 85.5% in [2]; 113% in test [3]; 101% in test [4]; 103% in test [5]; 90.5% in test [6]. Further, the growth is 86.5% in test [7], 99.4% in [8], 95.2% in test [9] and 112% in test [10].

As to `CCC(=O)Oc1ccc(/C(=C(\C)c2ccccc2)c2ccc(OCCN(CC)CC)cc2)cc1`, the growth in test [1] was 89.1%; in test [2], 95.8%; in test [3] it was 96.2%; in [4], 95.3%; in test [5], 80.9%; in test [6] it was 61%. Moreover, the growth is 73.5% in test [7], 84.9% in test [8], 70.1% in test [9] and 74.6% in test [10].

Take `CC(C)(C)c1nn(-c2ccccc2)c2c1CC1(CN2Cc2ccc3c(c2)OCO3)C(=O)c2ccccc2C1=O`: the growth in [1] is 106%; in test [2], 110%; in test [3], 107%; in test [4], 97.3%; in test [5], 112%; in [6], 97.2%. The growth in [7] was 141%; in test [8] it was 79.4%; in test [9], 98.4%; in [10], 108%.

`O=C(CN1CCN(c2cc3c(cc2F)c(=O)c(C(=O)N/N=C/c2ccccc2)cn3C2CC2)CC1)N/N=C\c1ccccc1`: the growth is 94.5% in test [1]; 81.3% in test [2]; 85.4% in test [3]; 109% in test [4]; 66.3% in test [5]; 76% in test [6]. For the same compound, the growth in test [7] was 76.5%; in test [8], 69.9%; in test [9], 90.4%; in [10] it was 99.6%.

Consider `CCCCCCCCCC(=O)Oc1ccc(/C(=C(/C)Cc2cccc(OC)c2)c2ccc(OCCN(C)C)cc2)cc1`, for which the growth is 99.3% in test [1]; 114% in test [2]; 107% in test [3]; 111% in test [4]; 112% in test [5]; 113% in test [6]. Further, the growth in test [7] was 97%; in test [8], 108%; in test [9], 103%; in [10] it was 118%.

Take `Cn1c(=O)c2[nH]c(C(O)C(O)C(O)C(O)CO)nc2n(C)c1=O` (stereo not given): the growth in [1] was 100%; in test [2], 95.1%; in test [3], 93.7%; in test [4], 96%; in test [5], 107%; in test [6] it was 109%. The growth in test [7] is 86.7%; in [8], 88.7%; in [9], 107%; in [10] it was 103%.

With `O=C1/C(=C/c2ccccc2)CN(CCC(=O)N2C/C(=C\c3ccccc3)C(=O)/C(=C/c3ccccc3)C2)C/C1=C\c1ccccc1`, the growth in test [1] is 85.4%; in test [2], 84.7%; in test [3] it was 90.4%; in [4], 118%; in test [5], 84.7%; in [6], 63.1%. In addition, the growth in test [7] was 53.9%; in test [8], 88.2%; in test [9], 73%; in [10], 82.4%.

Consider `CN(C)CCOc1ccc(-c2nc3ccc(-c4nc5ccc(N6CCN(C)CC6)cc5[nH]4)cc3[nH]2)cc1`, for which the growth was 76.9% in test [1]; 28.7% in [2]; 77.8% in [3]; 69.9% in test [4]; 56% in test [5]; 61.7% in [6]. Also, the growth was 59.9% in test [7], 64.4% in test [8], 86.4% in test [9] and 44.5% in test [10].

As to `O=C1Nc2ccccc2/C1=C/C(=N/c1nnc(-c2ccccc2)s1)c1ccccc1`, the growth in test [1] is 45.7%; in test [2], 86.5%; in [3], 95.7%; in test [4], 57%; in test [5], 88.2%; in test [6], 45.4%. Further, the growth in [7] is -59.3% (active); in test [8] it was 80.2%; in test [9] it was -19.3% (active); in test [10], 2.53% (active).

Consider `C[C@@]1(N2C(=O)OC[C@@H]2c2ccccc2)C(=O)N([C@H](CC(=O)N2CCC(N3CCCCC3)CC2)C(=O)NCc2cccc(C(F)(F)F)c2)[C@@H]1/C=C/c1ccccc1`, for which the growth in [1] was 78.8%; in [2], 89.6%; in [3], 72.8%; in [4] it was 84.7%; in test [5], 2.37% (active); in test [6], 64.4%. Besides, the growth in [7] was -9.84% (active); in test [8] it was 54.6%; in test [9], 70%; in test [10], -67.1% (active).

For `Cc1ccc(/C=C2\Oc3cc(OCC(=O)c4ccc(Cl)cc4)ccc3C2=O)cc1`, the growth is 90.1% in test [1]; 109% in [2]; 103% in [3]; 104% in [4]; 120% in test [5]; 88.2% in test [6]. The growth in test [7] was 103%; in test [8] it was 90.1%; in test [9], 107%; in [10], 111%.

Turning to `CCCCCCCCCCCCCCCCCCNC(=O)[C@H]1CSC(c2ccc(F)c(OC)c2)N1` (stereo not given in full), the growth was 5.24% (active) in [1]; -69% (active) in test [2]; -22.2% (active) in [3]; -97.6% (active) in test [4]; -77.7% (active) in test [5]; -5.83% (active) in [6]. The growth was 7.12% (active) in [7], -12.9% (active) in test [8], -10.6% (active) in [9] and 20.1% in test [10].

With `O=C1CCc2c(sc3[nH]c(=S)n(Cc4ccccc4)c(=O)c23)C1`, the growth is 0.541% (active) in test [1]; 51.2% in [2]; 30.1% in [3]; 10.2% in test [4]; 3.94% (active) in test [5]; -19.5% (active) in [6]. In addition, the growth in [7] is 2.03% (active); in test [8], 13.9%; in [9], 30.9%; in test [10], 32.3%.
